Source: PubChem
Sampled rows, rich in hits. Any-hit rate of the full collection: about 6.9%.
MPTP block: mitochondrial permeability transition pore inhibitors, primary screen, biochemical, isolated mouse mitochondria, absorbance; Ca2+ swelling absorbance, 30 min; AID 602449, 2012; inhibition, % at 10 µM; actives 1.4% (n = 360,000);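 active means inhibition of 50% or more, scaled per plate between neutral and stimulator controls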;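 further: 0% = DMSO wells given calcium and 100% = 1 mM EGTA wells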
CSC inhib: cancer stem cell viability inhibitors, primary screen, luminescence; cancer stem cell-like cells viability; inhibition, % at 7.5 µM; actives 1.1% (n = 300,000); AID 2717, 2010; in the data active means inhibition above about 75%; tested in HMLE shEcad cells
Mdm2 MdmX PPI: inhibitors of human Mdm2-MdmX association, primary screen, cell-based, luminescence, split luciferase, SaOS-2, uHTS; SaOS-2 split-luciferase Mdm2/MdmX complementation; inhibition, % at 8 µM; actives 3% (n = 330,000); AID 485346, 2010;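 active means inhibition of at least 50% at 8 µM in the primary screen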
NR3A LBD binder: binders of NR3A ligand-binding domain, primary screen, biophysical, differential scanning fluorimetry, uHTS. actives 2.5% (n = 340,000). Tm shift relative to glycine control, % at 25 µM. Glutamate receptor ionotropic, NMDA 3A (GRIN3A) ligand-binding domain. AID 1259313, 2017. NR3A LBD differential scanning fluorimetry, Tm shift; 0% = protein alone, 100% = glycine-bound protein;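 active means melting temperature shift of at least 10% of the positive control shift, at one fixed dose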
Beta cell apopt: inhibitors of cytokine-induced beta cell apoptosis, primary screen, luminescence; actives 0.8% (n = 300,000); AID 435005, 2010; protection from apoptosis, % (no concentration beside the values); INS-1E cytokine-induced death, ATP luminescence, 48 h; percent of positive-control rescue, neutral wells zero;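 active means Every replicate reaches about 75%, or at least half do and their mean reaches it too, limit read from the data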;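 further: 0% = cytokine-treated negative control wells and 100% = positive control rescue; higher means more ATP so stronger rescue from cytokine killing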
SKKanGAS inh: S. pyogenes SKKanGAS growth inhibitors in kanamycin, primary screen, streptokinase expression inhibitor project, SKKanGAS strain, BacTiter-Glo luminescence; 6 h; inhibition, % at 7.5 µM; actives 1.3% (n = 300,000); AID 1662, 2009;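 active means mean replicate score, as percent of positive control median, at least 50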;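 further: strain carries kanamycin resistance gene driven by streptokinase promoter and grows in 40 µg/ml kanamycin; loss of luminescence reflects streptokinase promoter inhibition or plain growth inhibition; 0% = median of DMSO wells and 100% = positive control at its reference dose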
* = called active by the depositor; . = no result shown; + = active, no number.

SMILES	MPTP block	CSC inhib	Mdm2 MdmX PPI	NR3A LBD binder	Beta cell apopt	SKKanGAS inh
O=C(CNC(=O)c1cc(=O)[nH]c2ccc(S(=O)(=O)N3CCOCC3)cc12)Nc1ccc(F)c(F)c1	-0.3	.	.	2.8	.	.
COc1cccc(Oc2cn[nH]c2-c2ccc(OC)cc2O)c1	9.7	35.3	27.3	22.2*	.	14.4
CCCN1CCC(NC(=O)CC2C(=O)NCCN2Cc2ccccc2C)CC1 (configuration not stated)	0.2	-3.4	15.5	3.8	-5.2	-0.3
C[C@@H]1COC(=O)[C@H](NC(=O)OCC2c3ccccc3-c3ccccc32)C/C=C\C[C@@H](CC(=O)N(CCO)Cc2ccccc2)C(=O)N1	-2.5	.	-2.6	-3.8	39.1	.
COc1ccc(NC2=Nc3ccccc3N3C2=Nc2c(c(C)nn2-c2ccc(C)cc2)C3c2cccnc2)cc1 (configuration not stated)	3.3	7.5	6.6	7.9	8.8	.
O=C(CSc1nc2ccccc2n1S(=O)(=O)c1ccccc1)N1CCCCC1	3.0	-5.1	10.5	13.6*	-4.1	-1.9
Cc1cc(O)c(NC(=O)c2cccc([N+](=O)[O-])c2)cc1C	3.2	-9.6	2.4	16.5*	-0.1	9.3
CCCCCCCCOC(=O)C(NC(=O)CCC(=O)Nc1ccc(S(N)(=O)=O)cc1)C(O)c1ccccc1 (configuration not stated)	-2.6	-4.3	24.9	-1.6	3.2	-2.6
CCOC(=O)c1cc(-c2ccc(C)cc2)n(CCC(=O)N2CCN(c3ccccn3)CC2)c1C	-3.1	33.9	11.2	12.6*	1.3	25.3
C[C@H]1C(=O)N(C)CCN1C(=O)c1cccc(OC2CCN(CC(C)(C)C)CC2)c1	1.8	-4.4	9.6	0.1	-8.1	0.4
CC(C)(C)Nc1nc(NN)nc(NC(C)(C)C)n1	-1.2	17.5	17.1	-1.5	4.0	87.0*
C/C(NC(=O)c1cccc(F)c1)=C1/C(=O)C[C@@H]2[C@H]1C2(C)C	3.1	92.4*	-7.8	6.3	-1.2	5.4
O=C(COC(=O)COc1ccccc1F)NCCc1ccc(F)cc1	-0.8	.	-8.4	1.6	.	.
CCOc1ccc2c(c1)-c1c(ssc1=S)C(C)(C)N2C(=O)c1ccco1	1.3	85.1*	34.8	0.2	10.6	7.6
CC(=O)c1cccc(Nc2nc(-c3ccccc3)cs2)c1	0.2	9.8	-350.9	31.9*	-2.8	11.2
CC(=O)Nc1ccc(S(=O)(=O)NC(C)C(=O)NCC(c2ccco2)N(C)C)cc1 (configuration not stated)	1.7	.	24.1	0.5	.	.
Cc1ccc(CN2CC(C(=O)NNC(=O)c3ccc(F)cc3)CC2=O)cc1 (configuration not stated)	3.5	.	6.9	-1.4	-6.2	.
COCCOC(=O)C1=C(C)OC(N)=C(C#N)C1c1cc2cccc(C)c2nc1Cl (configuration not stated)	-0.3	.	-2.5	-0.8	-0.4	0.8
O=c1c(-c2c(O)cc(O)c3c(=O)cc(-c4ccc(O)cc4)oc23)c(-c2ccc(O)cc2)oc2cc(O)cc(O)c12	6.7	18.5	-12.0	26.6*	-3.3	.
Cc1ccc2c(CN(C)Cc3ccc(Cl)cc3Cl)cc(=O)oc2c1	0.5	-3.0	-0.7	1.1	1.3	52.7*
Cc1ccc2nc(-c3ccc(N)cc3)sc2c1	3.4	70.3	-8.9	-4.8	2.8	53.9*
CC(C)Cc1csc(NC(=O)c2ccccc2Cl)c1C(=O)O	-1.0	23.9	29.4	11.6*	-8.6	31.4
c1ccc2[nH]c(-c3cnco3)cc2c1	1.0	-2.0	10.1	11.2*	-1.4	-7.5
COC(=O)[C@@H]1C[C@@]2(O)[C@H](O)[C@H](O)[C@H](O)C[C@H]2N1C/C=C/c1ccccc1	-0.2	2.4	24.6	1.9	-5.1	0.8
O=C(O)CCCC(=O)Nc1ccc(C(=O)NCc2cccnc2)cc1	-2.4	-0.8	-43.6	2.4	101.1*	2.8
SMILES	MPTP block	CSC inhib	Mdm2 MdmX PPI	NR3A LBD binder	Beta cell apopt	SKKanGAS inh
COc1cc(OC)cc(C(=O)Nc2cccc(NC(=O)c3ccccc3)c2)c1	0.2	-6.5	12.7	-1.8	-0.3	4.2
COc1ccc(N2CC(C(=O)Nc3ccncc3)CC2=O)cc1 (configuration not stated)	0.7	-22.8	6.1	0.9	.	-14.8
NC(=O)CCN1CCN(C(=O)c2ccc3nc(Cc4cccc(Cl)c4)oc3c2)CC1	0.0	19.6	5.5	-4.0	-3.1	-2.6
O=C(NNc1c(Cl)cc(Cl)cc1Cl)c1cccc([N+](=O)[O-])c1	16.7	20.6	-5.0	-18.4	112.6*	7.4
Cc1c(Br)cnn1C(C)C(=O)N1CCN(c2ccc(F)cc2)CC1 (configuration not stated)	0.8	.	3.3	1.2	-0.6	.
COc1ccc(/C=C(\C#N)C(=O)N2CCOCC2)cc1Br	0.2	-7.9	18.5	2.7	-6.5	0.4
COc1ccc(-c2nc(CCl)cs2)cc1	-0.9	3.1	-17.2	0.3	-6.0	0.9
Fc1cccc(COc2ccccc2CNc2ccccc2)c1	0.6	22.0	.	2.9	1.4	-7.6
COc1ccc(NS(=O)(=O)c2ccc(OC)c(NC(=O)CCC3CCCC3)c2)cc1	1.2	4.3	2.7	31.5*	2.2	5.5
CC(C)c1onc(C(=O)Nc2ccc3c(c2)OCO3)c1[N+](=O)[O-]	-1.8	4.6	18.8	-14.1	8.2	0.1
O=C(Nc1ccc(S(=O)(=O)Nc2ncccn2)cc1)c1ccccc1NS(=O)(=O)c1ccc(F)cc1	-0.1	-6.7	-9.4	-0.7	2.2	18.0
CCCCCCSc1ccc(-c2nc3ccccn3c2NCCCC)cc1	4.4	86.3*	-18.6	-3.7	10.2	51.3*
O=C(Nc1ccc(Nc2ccccc2)cc1)c1ccc(Cl)cc1	38.1	41.2	20.9	31.9*	13.6	7.5
COc1cccc(NC(=O)C2CCC(CNC(=O)[C@@H]3Cc4ccccc4CN3)CC2)c1 (some centres not stated)	-0.3	-7.9	7.6	-1.3	0.0	3.2
CCN1CCN(c2ccc(NC(=O)c3ccc(Cl)c(S(=O)(=O)N4CCCC4)c3)cc2)CC1	0.0	.	2.2	1.6	.	.
C/C(=N\Nc1nc(C)cc(-c2ccccc2)n1)c1cccc(N)c1	1.4	9.6	-1.6	-2.2	88.9*	7.8
CCCC1S/C(=N/N=C/c2ccc(OC)cc2)N(Cc2ccccc2)C1=O (configuration not stated)	8.0	-11.3	33.5	10.2*	5.1	3.5
CCc1nn(CC(=O)N2CCN(c3ccc(F)cc3)CC2)c(=O)c2cc3occc3n12	-3.0	-0.2	17.6	-1.6	-3.6	-5.7
Cc1cc(C(=O)OC(C)C(=O)Nc2nc(-c3ccccc3)cs2)c(C)o1 (configuration not stated)	0.3	33.4	3.8	-7.1	2.8	-6.0
